MARV entry inh: blocks Marburg virus binding to or entry into cells; 300,000 compounds, 1.8% hits; Marburg virus pseudotyped entry inhibition, cell reporter; Potency, µM (series often up to 37.8 µM), inactives show top-dose activity change, negative = inhibition, usual class: inhibitors; calls by dose curve; tested in HEK293 cells; also: potency is read from the fitted curve at half-maximal effect; % is scaled to controls: 0 for no effect and ±100 for the full control effect
VACV Venus inh: inhibitors of vaccinia virus (Venus reporter); Potency, µM (top dose mostly 36.5 µM), for inactives: at the highest dose activity change, negative = inhibition, actives largely listed as inhibitors; 330,000 compounds, 0.46% hits; AID 720580; Vaccinia virus Venus reporter expression, fluorescence; calls by dose curve; tested in A549 cells; also: potency is read from the fitted curve at half-maximal effect; % is scaled to controls: 0 for no effect and ±100 for the full control effect; nearly all actives have a fitted effect of over 30% in size
Vaccinia mCherry: inhibitors of vaccinia virus infection (mCherry reporter signal); Vaccinia virus mCherry reporter infection, fluorescence; Potency, µM (doses to about 36.5 µM), inactives show at the top dose activity change, negative = inhibition, usual class: inhibitors; 310,000 compounds, 0.63% hits; calls by dose curve; tested in A549 cells; also: potency is read from the fitted curve at half-maximal effect; % is scaled to controls: 0 for no effect and ±100 for the full control effect; nearly all actives have a fitted effect of over 35% in size
Shiga inhibitor: Shiga toxin inhibition; 290,000 compounds, 9.2% hits; Vero cells, Shiga toxin protein synthesis inhibition reporter; inhibition, % at 38.7 µM; in the data active = inhibition mostly above about 28%, no sharp cut-off; inactive = mostly below about 43%; also: 0% is about no effect
Cycloheximide cs: affects cycloheximide protein synthesis inhibition readout, counter-screen; cell reporter, cycloheximide protein synthesis inhibition counterscreen; max response, %; 300,000 compounds, 12% hits; in the data active = max response mostly above about 13%, no sharp cut-off; inactive = mostly below about 14%; also: read at 38.3 µM for the half of the compounds with a filed dose; 0% is about no effect
LASV entry inh: Lassa virus entry inhibition; Lassa virus pseudotype entry inhibition, cell reporter; Potency, µM (highest dose often 37.9 µM), without a hit: at the top dose activity change, negative = inhibition, hits mostly inhibitors; 300,000 compounds, 1.2% hits; AID 540256; calls by dose curve; tested in HEK293 cells; also: potency is read from the fitted curve at half-maximal effect; % is scaled to controls: 0 for no effect and ±100 for the full control effect; nearly all actives have a fitted effect of over 50% in size
The depositor's hits bear a star; i = inactive; ? = inconclusive; nt = no result given; [ ] = remark or other dose. Shown is part of a subset that was picked to be rich in hits.

SMILES | MARV entry inh | VACV Venus inh | Vaccinia mCherry | Shiga inhibitor | Cycloheximide cs | LASV entry inh
O=C(COc1ccccc1)Nc1nccs1 | -24% | -11% | i | 53* | 30* | -17%
COC(=O)c1sc(-c2ccc(C(C)(C)C)cc2)cc1NC(=O)COCC(=O)O | ? | -4% | i | 44* | 20* | -9%
Cc1nc(Cl)sc1C(=O)Nc1ccc(Cl)cc1 | 6% | -13% | -17% | 71* | 25* | 15%
CCOc1ccc(NC(=O)Nc2cccs2)cc1 | ? | nt | nt | 61* | 47* | -24%
COc1ccc(F)c(CN2CCOc3ccc(CN4CCC(O)(c5cccnc5)CC4)cc3C2)c1 | nt | -8% | -20% | nt | nt | nt
COc1ccc(CNC(=O)COC(=O)c2n[nH]c3ccccc23)cc1 | -2% | -27% | nt | -13 | -1 | ?
COc1ccc(OC)c(NC(=O)C(=O)NNC(=O)c2cccs2)c1 | 20% | 0% | -1% | -6 | -7 | 4%
Cc1cc(NC(=O)CCC(=O)N(Cc2cccs2)C(C(=O)NC2CCCC2)c2ccccc2)no1 (configuration not stated) | 11µM* | -18% | nt | 16 | 12 | -18%
O=C(/C=C/c1cccc([N+](=O)[O-])c1)Nc1ccc(Cl)cn1 | nt | nt | nt | 78 | 8 | nt
CS(=O)(=O)c1ccc2nc(NC(=O)Nc3cccc(Cl)c3)sc2c1 | ? | ? | -14% | 107* | 31* | ?
COc1ccc2c(c1)[nH]c1c(=O)n(Cc3ccco3)cnc12 | ? | -21% | -14% | 39 | 13* | ?
CCOC(=O)c1sc(=NC(=O)COc2ccccc2)n(C)c1C | -4% | -9% | -9% | 26 | 23 | -16%
COc1ccc(NC(=O)c2ccc(Cl)cc2)c[n+]1[O-] | -3% | -5% | -12% | -1 | -1 | 13%
CC(CNC(=O)c1cc(COc2c(F)cccc2F)on1)c1ccccc1 (configuration not stated) | 9% | -25% | -9% | -6 | 16 | ?
COc1cccc2c1C(=N)c1c(O)c3c(c(O)c1C2=O)CC(O)(C(C)=O)CC3OC1CC(N)C(O)C(C)O1 (configuration not stated) | 0.35µM* | ? | 150% | nt | nt | 0.63µM*
Cc1ncc2c(c1CNC(=O)c1cncs1)CCN(C(=O)c1csc(-c3cccs3)n1)C2 | nt | 11% | -4% | nt | nt | nt
O=C(NCc1ccc(Cl)cc1)c1n[nH]c([N+](=O)[O-])c1Cl | nt | nt | nt | 61* | 45* | nt
O=C(c1cccc(Cl)c1)N(Cc1ccco1)Cc1ccccc1Cl | ? | -11% | -11% | nt | nt | -7%[46.1 µM]
Cc1ccn2cc(CSc3ccccc3)nc2c1 | ? | 0% | nt | 111* | 47* | ?
CCOC(=O)c1nc(C)sc1-c1ccnn1S(=O)(=O)c1ccccc1C(F)(F)F | -12%[46.1 µM] | -3%[7.34 µM] | i[7.34 µM] | -4 | 6 | -11%
Cc1[nH]c2ccccc2c1C(=O)CSc1nncn1C | 0% | 6% | -7% | -2 | -1 | 17%
O=C(CCCc1nc2ccccc2s1)N1CCN(S(=O)(=O)c2cccs2)CC1 | 10µM* | -14% | -22% | -3 | -1 | ?
CCCOc1ccc(-c2nonc2NC(=O)c2oc3ccc(Cl)cc3c2C)cc1OCCC | 18%[46.1 µM] | ? | ? | nt | nt | 12%[46.1 µM]
COc1ccc(/C=C/c2noc(-c3ccccc3O)n2)cc1 | ? | 2% | -5% | 83* | 56* | 11µM*
O=C(/C=C/c1ccc(O)c(O)c1)NC(=O)c1ccccc1O | nt | 9% | -1% | 24 | 15 | nt
SMILES | MARV entry inh | VACV Venus inh | Vaccinia mCherry | Shiga inhibitor | Cycloheximide cs | LASV entry inh
CC/C(=N\NC(=O)c1ccccc1)c1c(O)n(C2CCCCC2)c(=O)[nH]c1=O | nt | nt | nt | 51* | 34* | nt
Cc1ccc(S(=O)(=O)NCc2ccccc2)cc1C(=O)NC1CCC(C)CC1 (configuration not stated) | nt | nt | nt | 55* | 12* | nt
COc1ccc(-c2ccc(OC)cc2)cc1 | 9% | -1% | -18% | 13 | 34* | 4%
CCCn1c(SCC(=O)Nc2nc(C)c(C(=O)OC)s2)nnc1C(C)C | ? | -19% | i | 15 | -5 | 0%
CC(=O)C1=C(C)NC(SCC(=O)c2ccc(F)cc2)=C(C#N)C1c1ccco1 (configuration not stated) | ? | -18% | -7% | 5 | 4 | -11%
N#Cc1ccc(-c2nc3cc(Cl)ccc3c(=O)n2O)cc1 | nt | nt | nt | -1 | -3 | nt
CCOc1ccc(/C=C/c2nc3ccccc3n2S(=O)(=O)c2cccc(Cl)c2)cc1 | ? | -8%[7.34 µM] | -7%[7.34 µM] | nt | nt | -2%[46.1 µM]
